HIV RNase H inh-1: inhibitors of HIV-1 reverse transcriptase RNase H | P04585 | RT-RNase H RNA/DNA duplex cleavage, fluorescence | inhibition, % at 10 µM | actives 1.9% (n = 65,000) | AID 565; in the data active = inhibition above about 50%
HIV RNase H inh-2: confirmation of HIV-1 reverse transcriptase RNase H inhibitors; actives 39% (n = 1,000); inhibition, % at 10 µM; AID 651; shares compounds with HIV RNase H inh-1; Recombinant RT RNase H, fluorescent RNA/DNA duplex cleavage; in the data active = inhibition above about 48%; inconclusive = no clear call, values can overlap the other calls
Large screens that a line does not name were inactive (follow-up assays come after a bar, where shown). Shown is part of a subset that was picked to be rich in hits.

COc1ccc(S(=O)(=O)N2CCN(CC(=O)Nc3ccc(C)c(F)c3)CC2)cc1	none
Cc1cc(C(=O)CSc2nnc(-c3ccc(OC(F)F)cc3)o2)c(C)n1Cc1cccs1	HIV RNase H inh-1 78.6 | HIV RNase H inh-2 67.5
N#Cc1c(NC(=O)CSc2nc(N)cc(=O)[nH]2)sc2c1CCCCCC2	none
Oc1ccc2c(c1)C1CCCC1(N1CCOCC1)O2 (stereo not given)	HIV RNase H inh-1 68 | HIV RNase H inh-2 inactive
COC(=O)C1=C(C)N=c2s/c(=C3\C(=O)Nc4ccccc43)c(=O)n2C1c1ccccc1 (stereo not given)	HIV RNase H inh-1 90 | HIV RNase H inh-2 70
COc1cc(/C=C/C2=NC(=O)C(C)(C)O2)ccc1O	none
NC1=NC(c2ccc(Cl)cc2)n2c(nc3ccccc32)N1 (stereo not given)	none
CCOC(=O)CSC1=C(C#N)C(c2ccc(C)cc2)C2=C(CCCC2=O)N1 (stereo not given)	none
CCOC(=O)C1=C(C)N=c2s/c(=C/c3ccco3)c(=O)n2C1c1cccc(OC)c1 (stereo not given)	none
Cc1ccc(-n2nnnc2SCc2nnc(-c3ccccc3Br)o2)c(C)c1	none
Cc1cc(N=Cc2c(O)n(-c3ccc4c(c3)OCO4)c(=O)c3ccccc23)ccn1	none
CN(C)CCNS(=O)(=O)c1ccc(Cl)cc1	none
Cc1ccc(N2CCn3c2nc2c3c(=O)n(CCc3ccccc3)c(=O)n2C)cc1	HIV RNase H inh-1 63.9 | HIV RNase H inh-2 inactive
CCc1nnc(NC(=O)CSc2nc(-c3ccc(OC)cc3)ns2)s1	none
Cc1oc(/N=C/c2ccccc2O)c(C#N)c1C	none
COC(=O)COc1ccc(S(=O)(=O)NCC2CCCO2)cc1Cl (stereo not given)	none
COC(=O)c1cccc(Oc2nc(N3CCOCC3)nc(N3CCOCC3)n2)c1	none
O=C(NCCO)c1nc(NCCO)c2ccccc2n1	none
O=C(Cn1c(=O)sc2ccccc21)Nc1ccccc1C(=O)O	none
Cc1cc(C(=O)NCc2cccnc2)n(-c2ccccc2)n1	none
CCNC(=O)N(C(=O)NCC)n1c(C)nnc1C	none
O=C(CN1CCN(C2CCCCC2)CC1)NCCC1=CCCCC1	none
Cc1cc(C(=O)N2CCN(Cc3ccc4c(c3)OCO4)CC2)cs1	none
Cc1cc(C)nc(NC(=O)c2cccc(Cl)c2)n1	none
O=c1c(/C=N/O)c(Nc2ccccc2)nc2ccccn12	none
Cc1ccc(-n2c(N)c(C(=O)N3CCOCC3)sc2=S)cc1	HIV RNase H inh-1 95 | HIV RNase H inh-2 76
CCSC1=C(C#N)C(c2cccc(O)c2)CC(=O)N1 (stereo not given)	none
CCCCCOC(=O)Cn1c(N2CCCCCC2)nc2c1c(=O)[nH]c(=O)n2C	none
CCOc1ccccc1N1CCN(c2nc3ccccc3nc2C(C#N)C(=O)OC)CC1 (stereo not given)	none
Cc1cc(NC(=O)c2cc(-c3ccccc3)on2)n(-c2ccccc2)n1	none
CC(=O)c1ccccc1OCCn1nnc(-c2ccc(C)cc2)n1	none
COc1ccc(N(CC(=O)Nc2ccc(C)cn2)S(=O)(=O)c2c(C)noc2C)cc1	none
O=C(Cn1ncn2c(cc3ccccc32)c1=O)NCCC1=CCCCC1	none
CCCCCn1c(SCCN2CCOCC2)nc2c1c(=O)[nH]c(=O)n2C	none
Cc1cccc(-c2nsc(SCC(=O)Nc3nccs3)n2)c1	HIV RNase H inh-1 82 | HIV RNase H inh-2 74
Cc1oc(/N=C/c2ccc(Cl)cc2)c(C#N)c1C	none
CC1(C)Cc2c(sc3c2C(=O)NC(c2cccnc2)N3)CO1 (stereo not given)	HIV RNase H inh-1 54 | HIV RNase H inh-2 inactive
Cn1c(SCC(=O)NCc2ccccc2)nnc1C1CC1	none
COc1ccc(OC)c(S(=O)(=O)N2CCN(C34CC5CC(CC(C5)C3)C4)CC2)c1	none
CCCCOC(=O)CSCC(=O)Nc1cc(C)on1	HIV RNase H inh-1 71 | HIV RNase H inh-2 inactive
O=C(c1ccccc1Oc1nnnn1-c1ccccc1)N1CCOCC1	none
Cc1ccc2c(c1)-c1c(cnn1CC(=O)N(CCC#N)c1ccccc1)CO2	none
O=C(COC(=O)c1ccco1)Nc1ccc(Br)cc1	none
CCC(C)NC(=O)Cn1cnc2sc(C)cc2c1=O (stereo not given)	none
O=C1c2ccccc2C(=O)N1C/C=C/CN1C(=O)c2ccccc2C1=O	none
CCc1ccc(OCC(=O)Nc2ccc(-c3nc4ccccc4o3)c(O)c2)cc1	HIV RNase H inh-1 68 | HIV RNase H inh-2 inconclusive
CCOC(=O)Cc1csc(NC(=O)c2ccco2)n1	none
CCCC[n+]1cc(/N=C(\[O-])OC)on1	HIV RNase H inh-1 84 | HIV RNase H inh-2 inactive
Cc1sc(NC(=O)CSc2nnc(C)c(=O)[nH]2)c(C#N)c1C	none
CC(CC1C(C#N)=C(N)SC(N)=C1C#N)c1ccccc1 (stereo not given)	none
O=C(O)C1C2C=CC3(CN(C/C=C/c4ccccc4)C(=O)C13)O2 (stereo not given)	none
Oc1cc(NCc2cccnc2)ccc1-c1nc2ccccc2o1	none
S=c1[nH]nc(-c2ccco2)n1C1CCCCC1	none
COc1ccc(-c2ccc(C(=S)N3CCN(C(C)=O)CC3)o2)cc1	none
CCOC(=O)N1CCN(Cc2nc3c(c(=O)n(C)c(=O)n3C)n2CCCc2ccccc2)CC1	none
O=C(CN1C(=O)NC2(CCCc3ccccc32)C1=O)N1CCN(C(=O)c2ccco2)CC1 (stereo not given)	none
CCCCCOC(=O)c1ccc(NC(=O)c2ccco2)cc1	none
Cc1nonc1NC(=O)Nc1cccnc1	none
OC(CN1CCN(c2cccc(C(F)(F)F)c2)CC1)c1c[nH]c2ccccc12 (stereo not given)	none
Cc1noc(C)c1CN1C(=O)NC(Cc2ccccc2)(Cc2ccccc2)C1=O	none
CCn1c(C(=O)N2CCC(C(=O)NCCCSC3CCCCC3)CC2)cc2sccc21	none
CCOC(=O)CSc1nc2cc(C(=O)NCc3ccco3)ccc2c(=O)n1-c1ccc(F)cc1	HIV RNase H inh-1 84.0 | HIV RNase H inh-2 66.4
O=C(Cc1ccccc1)Nc1nnc(-c2cccs2)s1	none
CCC1(C)Cc2c(sc3c2c(=O)n(C)c2nnc(SCc4ccc5c(c4)OCO5)n32)CO1 (stereo not given)	HIV RNase H inh-1 58 | HIV RNase H inh-2 75
CCc1ccccc1NC(=O)C(CC)Sc1nc2cc3c(cc2c(=O)n1Cc1ccco1)OCO3 (stereo not given)	HIV RNase H inh-1 78 | HIV RNase H inh-2 inactive
CCCC(C(=O)NC1CCCCC1)N(CC1CCCO1)C(=O)CNS(=O)(=O)c1ccc(F)cc1 (stereo not given)	HIV RNase H inh-1 58 | HIV RNase H inh-2 inactive
O=c1[nH]c(=O)n(CCO)c2nnn(Cc3ccccc3)c12	none
COCCn1c(SCc2c(F)cccc2Cl)nc2c1c(=O)[nH]c(=O)n2C	HIV RNase H inh-1 57 | HIV RNase H inh-2 inactive
O=C(Cn1c(=O)sc2ccccc21)NCCOc1ccccc1F	none
CCCCNC(=O)CCCCCNS(=O)(=O)c1ccc(OC)cc1	none
CC(C)(C)OCC(NC(=O)C(CC(N)=O)NC(=O)OC(C)(C)C)C(=O)OC(C)(C)C (stereo not given)	none
COc1ccc(N2CCn3c2nc2c3c(=O)n(CCCc3ccccc3)c(=O)n2C)c(OC)c1	none
Cc1cccc(-n2c(-c3ccco3)nc3ccccc3c2=O)n1	none
Cc1ccc(S(=O)(=O)NC(=O)COc2ccccc2C(N)=O)cc1	none
O=C(c1ccc(-c2cccc(C(F)(F)F)c2)o1)N1CCOCC1	none
CN(CC(=O)Nc1ccc(Cl)cc1)CC(=O)Nc1cc(Cl)ccc1C#N	none
O=C(O)CCC(=O)NC1CCCCC1NC(=O)CCC(=O)O (stereo not given)	none

Bioassay records as filed in PubChem.
